Screening results deposited in PubChem by National Center for Advancing Translational Sciences (NCATS).
HT1080 IDH1KD tx: toxicity to HT-1080 IDH1 knockdown cells (counter line) | HT-1080 IDH1 knockdown viability, ATP luminescence, 48 h | Potency, µM (series often up to 46.1 µM), for inactives: at the highest dose activity, negative = toxicity, actives largely listed as cytotoxic | actives 2% (n = 360,000) | AID 686971;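 also: potency is read from the fitted curve at half-maximal effect; 0% = DMSO wells and -100% = cell-free medium wells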
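Knockdown cells (IDH1KD HT-1080) received compounds 2 h after plating at 750 cells/well and were kept 48 h at 37 °C in 5% FBS RPMI. A CellTiter-Glo luminescence read gave % activity for curve fitting.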
KB-3-1 cytotox: KB-3-1 parental cell cytotoxicity; AID 1347075; actives 1.4% (n = 400,000); KB-3-1 viability, CellTiter-Glo ATP luminescence, 72 h; Potency, µM (series often up to 46.1 µM), hits mostly cytotoxic; also: potency is read from the fitted curve at half-maximal effect; nearly all actives have a fitted effect of over 60% in size
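Cytotoxicity in the drug-sensitive parental line KB-3-1 was scored as loss of CellTiter-Glo luminescence following 72 h incubation with compound. Values come from curve fitting of normalized concentration-response data.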
HT1080NT lethal: kills 2HG-producing HT-1080-NT fibrosarcoma cells | AID 686970 | Potency, µM (highest dose often 46.1 µM), for inactives: at the top dose activity, negative = less viability, actives largely listed as cytotoxic | actives 1.6% (n = 360,000) | HT-1080-NT fibrosarcoma viability, CellTiter-Glo ATP luminescence, 48 h;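 also: NT is the 2HG producing partner of a matched IDH1 knockdown line; potency is read from the fitted curve at half-maximal effect; 0% = DMSO-treated cells and -100% = media-only wells without cells; nearly all actives have a fitted effect of over 55% in size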
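Viability by CellTiter-Glo luminescence after 48 h compound exposure at 37C of HT-1080-NT cells (750/well, RPMI, 5% FBS). % activity scaled between DMSO wells and medium-only wells, then curve-fitted and categorized by curve class.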
KB-V1 MDR tox: kills drug-selected multidrug resistant KB-V1 cells; AID 1347076; actives 3.4% (n = 400,000); KB-V1 MDR cells viability, CellTiter-Glo, 72 h; Potency, µM (highest dose often 46.1 µM), hits mostly cytotoxic; also: potency is read from the fitted curve at half-maximal effect; nearly all actives have a fitted effect of over 60% in size
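KB-V1 cells (P-gp-expressing MDR subline of KB-3-1) in phenol-red-free DMEM with 10% FBS were exposed to library compounds over a concentration series for 72 h at 37 degrees C. Viability read by CellTiter-Glo luminescence; concentration-effect curves fitted after normalization.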
IL-1B inflam inh: inhibitors of inflammasome signaling (IL-1 beta secretion). actives 4.7% (n = 360,000). AID 743279. activity change, % at 57.5 µM. THP-1 LPS/ATP IL-1B secretion, AlphaLISA, 16 h; hits give low values; in the data active = activity change below about -50%; inconclusive = mostly about -30% to -49%
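Secreted IL-1B measured by AlphaLISA bead assay after 16 h compound exposure of THP-1 cells; compounds (final up to 57.5 uM) added 1 h before LPS (250 ng/mL) and ATP (1.25 mM) stimulation; lower signal means less secretion.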
* = called active by the depositor; i = inactive; ? = inconclusive; . = no result given. Hits are enriched below; roughly 8.8% of the tested compounds scored in any of these assays. Unless noted, calls follow the shape of the dose curve; as a rule, active = well fitted curve in the direction sought with a large enough effect; inconclusive = small, poorly fitted or top-dose-only effect, or another doubt; inactive = no such curve, though single readings can be large; an effect the other way counts as inactive or inconclusive. Unless noted, % is scaled to controls: 0 for no effect and ±100 for the full control effect.

SMILES	HT1080 IDH1KD tx	KB-3-1 cytotox	HT1080NT lethal	KB-V1 MDR tox	IL-1B inflam inh
COc1ccccc1NC(=O)CSc1nnc(-c2ccoc2C)o1	-3%	12µM*	-23%	?	23
N#C/C(=C\Nc1ccc2cn[nH]c2c1)c1nc(-c2ccccc2)cs1	?	i	?	i	15
O=C1C(=C(I)I)c2ccccc2-c2ccccc21	5.2µM*	?	?	15µM*	-101*
CCCCNS(=O)(=O)c1cccc(NC(=O)[C@@H]2O[C@H](CO)[C@H](O)[C@H](O)[C@H]2O)c1	-8%	i	16%	i	-11
CC(C)N(C(C)C)S(=O)(=O)c1ccc(Cl)nc1	13%	i	14%	i	0
Cc1ccc(-n2c(SCC(=O)N3CCCc4ccccc43)nnc2-c2cccnc2)c(C)c1	0%	i	6%	?	20
COc1ccc2[nH]c3c(c2c1)CCN1C(=O)C(CC(=O)NCCC2=CCCCC2)C[C@H](C(=O)N2CCCCC2)[C@@]31C (stereo partly drawn)	11%	i	2%	i	-52*
C=CCn1c(-c2csc3c2CCC(C)C3)n[nH]c1=S (stereo not drawn)	-17%	i	-14%	i	-17
CC[n+]1cccc(-c2nc3ccccc3s2)c1	-13%	?	-8%	i	57
O=C(Nc1ccc(Cl)cc1)c1cc(S(=O)(=O)N2CCOCC2)cs1	-23%	?	?	9.2µM*	?
COc1ccccc1CNC(=O)CCc1c(C)nn(-c2ccc(N3CCOCC3)nn2)c1C	.	i	.	i	.
COc1cccc2sc3cc(NCc4ccc5c(c4)OCO5)ccc3c(=O)c12	-12%	i	-9%	?	?
CC1=CCC2C(=O)N(c3cccc(C(=O)Nc4ccc(Cl)cc4)c3)C(=O)C2C1 (stereo not drawn)	-17%	i	-5%	i	-80*
CCOc1ccccc1C(=O)Oc1ccc2ccc(=O)oc2c1	3%	i	-2%	i	24
O=C(CSc1nc(-c2ccccc2)no1)N1CCN(c2ccc(F)cc2)CC1	.	i	.	i	.
O=C(COC(=O)c1ccc(F)c(S(=O)(=O)N2CCOCC2)c1)NCc1ccccc1	0%	i	-6%	i	18
COc1ccccc1C(CNC(=O)c1cccc(S(=O)(=O)NCc2ccccc2)c1)N(C)C (stereo not drawn)	0%	i	0%	i	0
CCCCn1c(SCC(=O)Nc2cc(C)on2)nc2c1c(=O)n(C)c(=O)n2C	22%	i	29%	15µM*	38
COc1ccc(OC)c(NC(=O)Nc2cc(C(=O)O)ccc2C)c1	2%	i	14%	i	-7
CCOC(=O)c1cc2c(=O)n3ccccc3nc2n(CCOC)c1=NC(=O)c1c(-c2c(F)cccc2Cl)noc1C	?	?	?	?	-55*
CCc1ccc(C2=CC(c3cccc(C)c3)n3c(nc4ccccc43)N2)cc1 (stereo not drawn)	.	i	.	i	.
O=C(CSc1nccc(=O)[nH]1)NCc1ccco1	4%	i	7%	i	22
COc1ccc(NC(=O)CN2C(=O)c3ccccc3S2(=O)=O)cc1OC	-1%	i	19%	i	-83*
C=CC(=O)Nc1cccc(Nc2nc(N[C@H]3CC[C@H](N(C)C)CC3)nc3c2ncn3C(C)C)c1	0.65µM*	18µM*	?	i	0
O=C(CSc1nnc(-c2ccncc2)o1)c1cccc([N+](=O)[O-])c1	?	i	-7%	i	-51*
SMILES	HT1080 IDH1KD tx	KB-3-1 cytotox	HT1080NT lethal	KB-V1 MDR tox	IL-1B inflam inh
Cc1n[nH]c(C)c1N=Nc1ccc(Br)cc1	?	16µM*	-25%	?	-30
Cc1ccc(S(=O)(=O)NCCC(=O)Nc2ccc(Cl)c(Cl)c2)cc1C	-6%	i	2%	?	-11
CCCCSCCCNC(=O)Nc1ccc(CC)cc1	-6%	i	0%	i	-75*
COc1ccc(Br)cc1/C=N/NC(=O)c1ccco1	17%	i	-5%	i	38
NC(Cc1ccc(Cl)cc1)c1csc(Nc2nccc(C(F)(F)F)n2)n1 (stereo not drawn)	23µM*	?	16µM*	?	-56*
CCOC(=O)c1c(NC(=O)CN2CCCc3ccccc32)sc(C(C)=O)c1C	-3%	i	-3%	4.1µM*	13
Cc1ccc(C(=O)c2coc3ccc(O)c(CN4CCN(C)CC4)c23)cc1	-18%	i	-6%	i	-54*
O=C(Nc1ccc2c(c1)OCCO2)Nc1nnc(-c2ccncc2)s1	.	i	.	i	.
Cc1ccccc1-n1c(SCC(=O)NCc2cccs2)nc2ccccc2c1=O	-2%	i	1%	5.8µM*	-10
Cc1ccc(S(=O)(=O)N2CCN(C(=O)CSc3ccc(Cl)cc3)CC2)cc1	12%	i	12%	i	-61*
Cc1sc2nc(C3CC3)nc(N3CCN(C(=O)c4ccccc4F)CC3)c2c1C	?	i	-17%	?	-26
CN=C1S/C(=C\c2ccc(N3CCOCC3)c(F)c2)C(=O)N1C	1%	?	1%	16µM*	13
CCN1CCN(C(=O)C2CCCN(S(=O)(=O)c3cc(Cl)ccc3Cl)C2)CC1 (stereo not drawn)	-5%	i	1%	?	-8
CCOc1ccc(CCN2C(=O)C(=O)N([C@@H](Cc3ccccc3)CN3CCC[C@H]3CN3C(=O)C(=O)NC[C@@H]3Cc3ccccc3)C[C@@H]2Cc2ccccc2)cc1	?	?	?	i	?
CCCc1nc2ccccc2c(=O)n1CCc1ccccc1	-15%	i	-15%	?	-4
Oc1cccc2ccc(/C=C/c3ccccc3Br)nc12	?	?	?	?	62
C/C(CC(=O)Nc1cccc(Cl)c1Cl)=N\NC(=O)c1ccccc1N	-25%	i	-24%	i	-56*
O=C(COc1ccccc1C(=O)Nc1ccccc1)NC1CCCCC1	-18%	.	-21%	.	.
Clc1nnc(N2CCCCC2)c2ccccc12	-9%	i	-6%	?	-81*
O=C(c1ccccc1)c1ccc(OCCCN2CCCCC2)cc1	1%	i	-4%	i	-59*
COc1ccc(C(=O)C[n+]2cccc3cc(Cl)ccc32)cc1	.	?	.	i	.
CO/N=C/c1ccc(N2CCN(C(=O)c3ccc(Cl)cc3Cl)CC2)c([N+](=O)[O-])c1	?	13µM*	?	2.6µM*	-62*
O=C(Nc1nccs1)c1cn(-c2ccccc2)nc1-c1ccccc1	?	?	-7%	?	-63*
COc1ccc(NC(=O)C(C)n2nc(-c3ccc(C)c(C)c3)ccc2=O)cc1OC (stereo not drawn)	.	i	.	i	.
